In ChEMBL document CHEMBL1961873, “Compounds: GSK PKIS; Assays: Nanosyn kinase panel” (2012) one finds inhibition data, which are given here for seven molecules.

In experiment [1] the target is RAC-alpha serine/threonine-protein kinase (Homo sapiens) (UniProt P31749). Particulars: at 0.1 µM.
The target is the same in experiment [2]. Particulars: at 1 µM.
Experiment [3] addresses RAC-beta serine/threonine-protein kinase (Homo sapiens) (UniProt P31751). The conditions noted are these: at 0.1 µM.
Experiment [4] shares this target. The conditions noted are these: at 1 µM.
The target of experiment [5] is RAC-gamma serine/threonine-protein kinase (Homo sapiens) (UniProt Q9Y243). Particulars: at 0.1 µM.
RAC-gamma serine/threonine-protein kinase (Homo sapiens), sequence (Q9Y243 whole entry): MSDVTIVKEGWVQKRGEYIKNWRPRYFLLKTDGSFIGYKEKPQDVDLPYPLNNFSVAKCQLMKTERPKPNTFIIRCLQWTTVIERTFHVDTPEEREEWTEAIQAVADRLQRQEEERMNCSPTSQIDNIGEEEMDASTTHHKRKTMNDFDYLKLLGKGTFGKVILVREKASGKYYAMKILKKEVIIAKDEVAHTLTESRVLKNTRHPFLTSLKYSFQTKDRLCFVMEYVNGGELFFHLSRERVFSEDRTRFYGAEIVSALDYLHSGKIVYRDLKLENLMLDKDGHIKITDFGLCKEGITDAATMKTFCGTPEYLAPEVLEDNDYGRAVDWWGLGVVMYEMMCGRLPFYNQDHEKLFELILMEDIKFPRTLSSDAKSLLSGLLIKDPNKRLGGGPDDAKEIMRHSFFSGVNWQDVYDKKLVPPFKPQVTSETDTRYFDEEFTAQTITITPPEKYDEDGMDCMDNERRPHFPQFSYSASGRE
Experiment [6] addresses G protein-coupled receptor kinase 6 (Homo sapiens) (UniProt P43250). The conditions noted are these: at 0.1 µM.
The target of experiment [7] is T1, Rhodopsin kinase GRK7 (Homo sapiens) (UniProt Q8WTQ7).
T1 sequence (whole entry): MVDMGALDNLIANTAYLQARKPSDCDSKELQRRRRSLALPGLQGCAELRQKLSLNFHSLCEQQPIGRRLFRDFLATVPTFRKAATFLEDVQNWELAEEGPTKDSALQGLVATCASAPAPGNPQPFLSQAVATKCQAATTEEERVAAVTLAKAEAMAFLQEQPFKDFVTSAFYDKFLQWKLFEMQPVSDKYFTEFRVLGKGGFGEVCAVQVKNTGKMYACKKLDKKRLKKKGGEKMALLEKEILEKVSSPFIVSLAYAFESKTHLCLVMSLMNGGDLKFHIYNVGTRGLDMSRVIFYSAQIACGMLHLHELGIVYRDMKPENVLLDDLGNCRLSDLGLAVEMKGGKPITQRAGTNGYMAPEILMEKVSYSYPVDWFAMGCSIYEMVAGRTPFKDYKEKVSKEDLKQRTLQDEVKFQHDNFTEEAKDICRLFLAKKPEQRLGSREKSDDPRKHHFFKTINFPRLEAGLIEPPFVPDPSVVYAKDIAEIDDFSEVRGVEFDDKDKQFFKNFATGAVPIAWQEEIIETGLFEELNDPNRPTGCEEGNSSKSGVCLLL
Particulars: at 0.1 µM.

Experiment [8] has as its target T1, Rhodopsin kinase GRK7 (Homo sapiens). The conditions noted are these: at 1 µM.
The target of experiment [9] is Serine/threonine-protein kinase MRCK alpha (Homo sapiens) (UniProt Q5VT25). The conditions noted are these: at 0.1 µM.
Serine/threonine-protein kinase MRCK alpha (Homo sapiens), sequence (Q5VT25 whole entry): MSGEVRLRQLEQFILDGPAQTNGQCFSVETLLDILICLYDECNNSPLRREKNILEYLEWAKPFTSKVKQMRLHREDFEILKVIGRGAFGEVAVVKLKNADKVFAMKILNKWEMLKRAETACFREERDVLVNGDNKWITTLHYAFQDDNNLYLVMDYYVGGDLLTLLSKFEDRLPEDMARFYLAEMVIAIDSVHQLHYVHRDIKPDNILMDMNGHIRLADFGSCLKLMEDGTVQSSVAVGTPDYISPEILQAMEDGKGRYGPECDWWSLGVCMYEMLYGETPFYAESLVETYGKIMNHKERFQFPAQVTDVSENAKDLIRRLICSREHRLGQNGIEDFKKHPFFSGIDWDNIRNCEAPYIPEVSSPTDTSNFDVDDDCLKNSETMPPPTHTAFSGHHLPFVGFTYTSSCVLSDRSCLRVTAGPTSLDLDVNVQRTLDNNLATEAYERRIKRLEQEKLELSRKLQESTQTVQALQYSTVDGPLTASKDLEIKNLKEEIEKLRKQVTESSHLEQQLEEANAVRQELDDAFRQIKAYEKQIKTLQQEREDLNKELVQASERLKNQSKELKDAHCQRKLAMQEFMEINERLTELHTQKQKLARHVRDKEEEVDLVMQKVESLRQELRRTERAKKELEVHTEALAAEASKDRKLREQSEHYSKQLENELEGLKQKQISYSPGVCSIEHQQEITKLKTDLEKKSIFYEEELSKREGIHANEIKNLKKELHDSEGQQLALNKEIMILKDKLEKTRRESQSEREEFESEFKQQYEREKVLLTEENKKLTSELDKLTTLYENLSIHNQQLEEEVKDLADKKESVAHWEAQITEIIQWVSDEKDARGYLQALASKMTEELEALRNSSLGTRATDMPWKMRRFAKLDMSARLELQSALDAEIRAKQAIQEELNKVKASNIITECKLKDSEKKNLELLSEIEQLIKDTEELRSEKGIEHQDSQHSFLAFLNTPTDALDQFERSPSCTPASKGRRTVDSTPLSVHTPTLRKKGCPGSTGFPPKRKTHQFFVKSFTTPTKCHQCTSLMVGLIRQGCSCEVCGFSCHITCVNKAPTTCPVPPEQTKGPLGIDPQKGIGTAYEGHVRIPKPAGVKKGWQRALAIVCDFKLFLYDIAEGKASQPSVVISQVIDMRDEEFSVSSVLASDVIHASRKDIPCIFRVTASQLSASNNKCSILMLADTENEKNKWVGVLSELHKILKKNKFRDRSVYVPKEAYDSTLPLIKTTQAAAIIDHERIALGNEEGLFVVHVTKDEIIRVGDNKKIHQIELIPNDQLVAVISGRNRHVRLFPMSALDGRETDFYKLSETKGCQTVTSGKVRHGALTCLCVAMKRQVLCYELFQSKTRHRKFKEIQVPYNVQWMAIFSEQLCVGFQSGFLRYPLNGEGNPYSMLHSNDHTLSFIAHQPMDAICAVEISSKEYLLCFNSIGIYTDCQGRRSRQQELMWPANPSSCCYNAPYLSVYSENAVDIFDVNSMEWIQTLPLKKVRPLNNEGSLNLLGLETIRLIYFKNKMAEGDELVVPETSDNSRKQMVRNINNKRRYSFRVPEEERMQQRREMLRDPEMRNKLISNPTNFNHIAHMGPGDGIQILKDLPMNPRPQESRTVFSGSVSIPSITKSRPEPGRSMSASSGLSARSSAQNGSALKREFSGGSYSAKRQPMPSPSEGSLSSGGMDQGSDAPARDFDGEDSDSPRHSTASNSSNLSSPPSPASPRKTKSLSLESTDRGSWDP
Experiment [10] shares this target. The conditions noted are these: at 1 µM.
The target in experiment [11] is Serine/threonine-protein kinase MRCK beta (Homo sapiens) (UniProt Q9Y5S2). The conditions noted are these: at 0.1 µM.
The target is the same in experiment [12]. The conditions noted are these: at 1 µM.
For experiment [13], the target named is Ribosomal protein S6 kinase alpha-5 (Homo sapiens) (UniProt O75582). Particulars: at 0.1 µM.
For experiment [14] the target is unchanged. Particulars: at 1 µM.
Experiment [15] addresses Ribosomal protein S6 kinase alpha-4 (Homo sapiens) (UniProt O75676). The conditions noted are these: at 0.1 µM.
The target is the same in experiment [16]. The conditions noted are these: at 1 µM.
The target of experiment [17] is Ribosomal protein S6 kinase beta-1 (Homo sapiens) (UniProt P23443). Particulars: at 0.1 µM.
Ribosomal protein S6 kinase beta-1 (Homo sapiens), sequence (P23443 whole entry, looked up): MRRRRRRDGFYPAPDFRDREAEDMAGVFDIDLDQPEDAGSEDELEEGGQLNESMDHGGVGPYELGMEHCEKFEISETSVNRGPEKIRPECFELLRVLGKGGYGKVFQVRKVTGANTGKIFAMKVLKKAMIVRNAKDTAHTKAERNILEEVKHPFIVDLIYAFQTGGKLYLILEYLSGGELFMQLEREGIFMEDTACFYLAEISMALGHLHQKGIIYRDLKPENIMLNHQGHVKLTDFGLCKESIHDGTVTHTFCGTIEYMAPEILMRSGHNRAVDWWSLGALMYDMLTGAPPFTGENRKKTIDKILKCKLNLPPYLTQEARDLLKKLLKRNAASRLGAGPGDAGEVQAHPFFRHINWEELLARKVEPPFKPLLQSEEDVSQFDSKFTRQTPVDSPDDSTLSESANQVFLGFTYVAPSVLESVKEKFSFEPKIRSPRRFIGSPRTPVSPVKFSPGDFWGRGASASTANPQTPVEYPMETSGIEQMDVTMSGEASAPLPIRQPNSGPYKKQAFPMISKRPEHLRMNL
For experiment [18] the target is unchanged. The conditions noted are these: at 1 µM.
The target of experiment [19] is RAC-gamma serine/threonine-protein kinase (Homo sapiens) (UniProt Q9Y243). The conditions noted are these: at 1 µM.
Experiment [20] has as its target G protein-coupled receptor kinase 6 (Homo sapiens) (UniProt P43250). Particulars: at 1 µM.

Ribosomal protein S6 kinase alpha-4 (Homo sapiens), sequence (O75676 whole entry, looked up): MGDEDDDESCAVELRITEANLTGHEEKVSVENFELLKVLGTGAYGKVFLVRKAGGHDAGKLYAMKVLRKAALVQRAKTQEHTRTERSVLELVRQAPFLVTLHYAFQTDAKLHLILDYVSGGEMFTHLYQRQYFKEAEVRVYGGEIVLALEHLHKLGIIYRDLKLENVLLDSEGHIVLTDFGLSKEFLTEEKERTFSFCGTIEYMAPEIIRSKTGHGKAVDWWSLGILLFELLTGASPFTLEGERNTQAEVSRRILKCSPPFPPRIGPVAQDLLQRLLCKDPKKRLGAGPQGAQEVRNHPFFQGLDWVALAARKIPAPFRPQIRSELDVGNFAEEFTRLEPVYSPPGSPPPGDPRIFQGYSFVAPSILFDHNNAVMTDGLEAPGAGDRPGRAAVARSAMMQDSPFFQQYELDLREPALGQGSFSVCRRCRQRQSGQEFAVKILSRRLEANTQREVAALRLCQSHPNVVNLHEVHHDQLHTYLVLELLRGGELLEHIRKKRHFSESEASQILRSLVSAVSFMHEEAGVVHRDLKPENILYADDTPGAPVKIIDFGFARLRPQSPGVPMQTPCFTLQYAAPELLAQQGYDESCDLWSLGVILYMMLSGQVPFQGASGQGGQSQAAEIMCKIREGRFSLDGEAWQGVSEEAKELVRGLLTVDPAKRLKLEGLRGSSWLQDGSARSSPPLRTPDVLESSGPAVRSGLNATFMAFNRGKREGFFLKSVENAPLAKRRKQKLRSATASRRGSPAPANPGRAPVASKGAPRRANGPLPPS
G protein-coupled receptor kinase 6 (Homo sapiens), sequence (P43250 whole entry, looked up): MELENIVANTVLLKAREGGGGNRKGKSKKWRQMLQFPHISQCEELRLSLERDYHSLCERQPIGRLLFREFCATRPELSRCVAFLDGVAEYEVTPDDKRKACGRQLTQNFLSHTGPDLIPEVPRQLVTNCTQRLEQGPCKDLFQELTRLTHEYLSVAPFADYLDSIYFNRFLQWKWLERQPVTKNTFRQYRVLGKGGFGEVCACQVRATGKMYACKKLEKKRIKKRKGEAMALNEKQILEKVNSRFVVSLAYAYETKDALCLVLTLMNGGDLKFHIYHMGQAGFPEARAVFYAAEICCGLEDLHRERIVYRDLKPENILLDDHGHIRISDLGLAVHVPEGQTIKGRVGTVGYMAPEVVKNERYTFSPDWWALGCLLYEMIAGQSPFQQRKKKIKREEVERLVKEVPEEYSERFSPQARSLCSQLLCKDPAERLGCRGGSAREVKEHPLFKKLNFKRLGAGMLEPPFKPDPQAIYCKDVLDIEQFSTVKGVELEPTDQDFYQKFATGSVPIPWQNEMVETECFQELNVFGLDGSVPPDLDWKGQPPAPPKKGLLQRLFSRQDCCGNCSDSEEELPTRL
RAC-alpha serine/threonine-protein kinase (Homo sapiens), sequence (P31749 whole entry): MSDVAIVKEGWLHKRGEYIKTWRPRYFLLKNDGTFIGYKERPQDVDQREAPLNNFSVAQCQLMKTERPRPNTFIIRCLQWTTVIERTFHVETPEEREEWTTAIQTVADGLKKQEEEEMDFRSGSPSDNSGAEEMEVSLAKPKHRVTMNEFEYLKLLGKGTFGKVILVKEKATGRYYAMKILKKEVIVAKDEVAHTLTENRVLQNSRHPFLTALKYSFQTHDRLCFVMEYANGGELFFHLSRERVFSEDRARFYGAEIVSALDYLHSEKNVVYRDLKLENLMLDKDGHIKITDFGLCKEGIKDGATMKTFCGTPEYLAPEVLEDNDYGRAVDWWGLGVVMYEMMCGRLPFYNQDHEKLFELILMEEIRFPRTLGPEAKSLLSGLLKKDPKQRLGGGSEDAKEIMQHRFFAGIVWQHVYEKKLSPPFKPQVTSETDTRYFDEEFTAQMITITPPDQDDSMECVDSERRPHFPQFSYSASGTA
RAC-beta serine/threonine-protein kinase (Homo sapiens), sequence (P31751 whole entry): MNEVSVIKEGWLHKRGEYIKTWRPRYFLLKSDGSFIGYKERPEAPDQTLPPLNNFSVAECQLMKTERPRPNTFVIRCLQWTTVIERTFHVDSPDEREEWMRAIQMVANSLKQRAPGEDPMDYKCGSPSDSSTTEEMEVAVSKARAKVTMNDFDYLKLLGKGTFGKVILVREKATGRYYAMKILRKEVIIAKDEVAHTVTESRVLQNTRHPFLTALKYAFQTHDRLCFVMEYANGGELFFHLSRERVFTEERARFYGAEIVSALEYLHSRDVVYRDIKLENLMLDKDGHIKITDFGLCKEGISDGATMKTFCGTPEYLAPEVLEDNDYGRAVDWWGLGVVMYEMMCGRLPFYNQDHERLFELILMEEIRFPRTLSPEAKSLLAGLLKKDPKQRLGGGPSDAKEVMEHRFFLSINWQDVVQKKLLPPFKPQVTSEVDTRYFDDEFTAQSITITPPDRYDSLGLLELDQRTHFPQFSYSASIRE

As to `Cc1cc(-c2ccco2)cc(C)c1/C=C/c1cncc(-c2nn[nH]n2)c1`, the inhibition (in general, the change of the read-out against control, counted positive when it falls) in experiment [1] is -0.08%; in [2] it was -0.39%; in [3], -0.63%; in experiment [4], 0.09%; in experiment [5], -0.47%; in [6], -3.85%. Moreover, the inhibition is 11.8% in experiment [7]; 49.9% in experiment [8]; -2.3% in experiment [9]; -3.4% in experiment [10]; 0.22% in experiment [11]; -0.72% in experiment [12]. For the same molecule, the inhibition in experiment [13] was -0.62%; in experiment [14], -1.54%; in [15] it was 0.13%; in [16], 1.02%; in experiment [17] it was 0.97%; in experiment [18] it was -0.33%.
For the molecule `NS(=O)(=O)c1ccc(-c2ccc3c(NC(=O)C4CC4)n[nH]c3c2)cc1`, the inhibition in experiment [1] is 0.97%; in [2], 1%; in experiment [3] it was 1.38%; in experiment [4], 0.67%; in experiment [5] it was 0.25%; in experiment [19], -0.65%. The inhibition is 0.33% in experiment [6]; -2.37% in [20]; -0.74% in experiment [7]; -0.42% in experiment [9]; -1.48% in [10]; 0.24% in experiment [11]. Moreover, the inhibition is 1.84% in experiment [12]; 3.18% in experiment [13]; 7.98% in experiment [14]; -0.31% in [15]; 4.18% in experiment [16]; 0.95% in [17]. The inhibition in [18] stood at 2.84%.
Consider `COc1cccc(COc2cc(-n3cnc4ccccc43)sc2C(N)=O)c1`, for which the inhibition in experiment [1] is 2.26%; in experiment [2], 0.35%; in experiment [4], 2.81%; in [5] it was -0.85%; in experiment [19], -1.8%; in experiment [6], 0.1%. Moreover, the inhibition in [20] is 0.82%; in [7], 4.74%; in experiment [8] it was -0.33%; in experiment [9] it was -5.2%; in experiment [10] it was -1.17%; in [11], -0.37%. In addition, the inhibition in experiment [12] was 0.51%; in [13], 0.54%; in experiment [14], -1.08%; in experiment [15] it was 1.36%; in [16], -0.28%; in experiment [17], 0.45%. In experiment [18], the inhibition was -0.53%.
In the case of `COc1cccc(-n2ncc3c(N/N=C/c4ccncc4)ncnc32)c1`, the inhibition is 0.24% in [1]; -0.78% in experiment [2]; 1.42% in experiment [3]; -0.44% in [4]; 3.63% in [5]; 0.47% in experiment [19]. Moreover, the inhibition is 1.7% in experiment [6]; 1.85% in experiment [20]; 5.1% in [7]; 5.17% in experiment [8]; -0.11% in experiment [9]; 3.78% in experiment [10]. The inhibition in experiment [11] was found to be 0.53%; in experiment [12], 0.77%; in experiment [13], 3.86%; in [14], 4.1%; in experiment [15], 2.47%; in experiment [16], 4.26%. In addition, the inhibition in experiment [17] came out at 2.67%; in experiment [18] it was 7.24%.
In the case of `CCn1c(-c2nonc2N)nc2c(C#CCN)ncc(OCCCN)c21`, the inhibition in experiment [1] was -0.6%; in experiment [2] it was 10.9%; in experiment [3], -0.31%; in experiment [4], 12.8%; in [5] it was 1.83%; in experiment [19] it was 10%. The inhibition was -5.01% in experiment [6]; 6.23% in experiment [20]; 0.4% in experiment [7]; 7.43% in experiment [8]; 6.68% in experiment [9]; 13.4% in [10]. In addition, the inhibition was 6.58% in experiment [11]; 23.4% in [12]; 12.1% in [13]; 51.5% in experiment [14]; 12.9% in experiment [15]; 52% in experiment [16]. Further, the inhibition in experiment [17] turned out to be 7.3%; in experiment [18], 44.7%.
With `CCn1c(-c2nonc2N)nc2c(C#CC(C)(C)O)nc(O[C@@H](CN)c3ccccc3)cc21`, the inhibition in [1] came to 93.7%; in [2], 96.4%; in [5], 93.3%; in experiment [19], 95%; in experiment [6], 1.13%; in experiment [20] it was 1.51%. Also, the inhibition in experiment [7] is 3%; in experiment [8] it was 114%; in [9], 29%; in experiment [10], 72.8%; in experiment [11] it was 20.8%; in experiment [12], 66.2%. Besides, the inhibition was found to be 8.67% in experiment [13]; 51.3% in experiment [14]; 15% in [15]; 61.3% in [16]; 13.1% in [17]; 58.4% in [18].
For `COc1cc2c(cc1Nc1nc(Nc3ccsc3C(N)=O)c3cc[nH]c3n1)N(C(=O)CN(C)C)CCC2`, the inhibition in [1] was -0.27%; in [2] it was -0.06%; in experiment [3], 2.64%; in experiment [4] it was 0.91%; in experiment [5], 2.81%; in experiment [19], 4.75%. Further, the inhibition in experiment [6] was 27.5%; in [20], 82.8%; in experiment [7], 22.1%; in experiment [8], 60.3%; in experiment [9] it was -2.47%; in [10], -0.12%. In addition, the inhibition in [11] is -0.68%; in experiment [12] it was -0.44%; in experiment [13], 2.59%; in [14], -0.04%; in [15], 2.53%; in experiment [16], -0.18%. Besides, the results for the inhibition in experiment [17] and in experiment [18] were 1.15% and 0.53%, respectively.
